Source: ChEMBL document CHEMBL4513146, “CO-ADD screening of Karazin Kharkiv National University (Ukraine) compounds”
Measured potencies and affinities stand elsewhere.

What was measured:
Klebsiella pneumoniae = settings: Concentration 32 ug.mL-1;; ASSAY_TEST Inhibition of Bacterial Growth; detection method Absorption (OD600); MEDIA CAMHB; plate type 384well; NBS; CORNING #3640; time 18 hr
Candida albicans = settings: Concentration 32 ug.mL-1; ASSAY_TEST Inhibition of Fungal Growth; detection method Absorption (OD530)
Cryptococcus neoformans = settings: Concentration 32 ug.mL-1; ASSAY_TEST Inhibition of Fungal Growth; detection method Resazurin; Absorption (OD600-OD570); plate type 384well; NBS; CORNING #3640

Which Inhibition (Klebsiella pneumoniae) does the source give for `COc1ccccc1-n1ccn2c(SCC#N)nnc2c1=O` here?
The Inhibition was 22.72%.

And the Inhibition (Candida albicans)?
The Inhibition was 4.95%.

What about the Inhibition (Cryptococcus neoformans) of the same compound?
The Inhibition was -18.74%.

Which Inhibition (Klebsiella pneumoniae) does the source give for `COc1ccc(NC(=O)Cn2nc3ccc(SCc4ccc(Cl)cc4)nn3c2=O)cc1OC` here?
Its Inhibition is -4.29%.

And the Inhibition (Candida albicans)?
The Inhibition was 32.62%.

What about the Inhibition (Cryptococcus neoformans) of the same compound?
Its Inhibition is -6.53%.

What does the source list for `Cc1ccc(-c2cc3c4nn(CC(=O)NC5CCCC5)c(=O)n4ccn3n2)cc1C`?
Inhibition (Klebsiella pneumoniae): 3.15%; Inhibition (Candida albicans): 6.8%; Inhibition (Cryptococcus neoformans): -13.73%

With `COc1ccc(OC)c(NC(=O)Cn2nc3ccc(-c4ccc(C)cc4)nn3c2=O)c1` as the compound, how does the Inhibition (Klebsiella pneumoniae) read?
Its Inhibition is 1.76%.

What about the Inhibition (Candida albicans) of the same compound?
Its Inhibition is 0.83%.

What about the Inhibition (Cryptococcus neoformans) of the same compound?
The Inhibition was -12.04%.

How did the Inhibition (Klebsiella pneumoniae) turn out when `O=C(CSc1nnc2c3cc(-c4ccccc4)nn3ccn12)Nc1cccc(Br)c1` was run?
The Inhibition was 14.04%.

And the Inhibition (Candida albicans)?
Its Inhibition is 3.21%.

What about the Inhibition (Cryptococcus neoformans) of the same compound?
The Inhibition was -28.34%.

`CC(=O)c1cccc(NC(=O)Cn2nc3c(N4CCN(c5ccccc5C)CC4)nccn3c2=O)c1` was tested. Which Inhibition (Klebsiella pneumoniae) did it give?
Its Inhibition is 15.26%.

And the Inhibition (Candida albicans)?
Its Inhibition is 5.86%.

And the Inhibition (Cryptococcus neoformans)?
Its Inhibition is -6.16%.

For `Cc1ccc(Cl)cc1NC(=O)CSc1nc2ccccc2n2c(C)nnc12`, which Inhibition (Klebsiella pneumoniae) is on record?
The Inhibition was 2.82%.

And the Inhibition (Candida albicans)?
The Inhibition was 5.91%.

What about the Inhibition (Cryptococcus neoformans) of the same compound?
Its Inhibition is -21.14%.

How did the Inhibition (Klebsiella pneumoniae) turn out when `Cc1ccc(CNC(=O)Cn2nc3c(Sc4cccc(F)c4)nccn3c2=O)cc1` was run?
Its Inhibition is -2.32%.

What about the Inhibition (Candida albicans) of the same compound?
Its Inhibition is 4.04%.

And the Inhibition (Cryptococcus neoformans)?
Its Inhibition is -11.39%.

For `CCCCOc1ccc(-c2cc3c4nnc(SCC(=O)NCc5ccc(C)cc5)n4ccn3n2)cc1`, which Inhibition (Klebsiella pneumoniae) is on record?
Its Inhibition is 3.76%.

What about the Inhibition (Candida albicans) of the same compound?
The Inhibition was 12.04%.

What about the Inhibition (Cryptococcus neoformans) of the same compound?
The Inhibition was -14.64%.

For `CC(C)(C)Sc1ccc2nn(CC(=O)N3CCN(c4ccc(F)cc4)CC3)c(=O)n2n1`, which Inhibition (Klebsiella pneumoniae) is on record?
The Inhibition was 10%.

And the Inhibition (Candida albicans)?
Its Inhibition is 3.9%.

What about the Inhibition (Cryptococcus neoformans) of the same compound?
The Inhibition was -8.43%.

How did the Inhibition (Klebsiella pneumoniae) turn out when `CCCCOc1ccc(-c2cc3c4nnc(SCC(=O)Nc5ccc(C)c(C)c5)n4ccn3n2)cc1` was run?
The Inhibition was 4.46%.

What about the Inhibition (Candida albicans) of the same compound?
The Inhibition was -1.19%.

And the Inhibition (Cryptococcus neoformans)?
The Inhibition was -6.11%.

With `COc1cccc(CNC(=O)CSc2nnc3ccc(C(=O)Nc4cccc(F)c4)cn23)c1` as the compound, how does the Inhibition (Klebsiella pneumoniae) read?
Its Inhibition is -3.24%.

What about the Inhibition (Candida albicans) of the same compound?
The Inhibition was 0.25%.

What about the Inhibition (Cryptococcus neoformans) of the same compound?
Its Inhibition is -5.04%.

With `CCN(CCCNC(=O)CCc1nnc2ccc(-c3ccc(C)c(C)c3)nn12)c1ccccc1` as the compound, how does the Inhibition (Klebsiella pneumoniae) read?
Its Inhibition is 13.51%.

And the Inhibition (Candida albicans)?
The Inhibition was 13.02%.

And the Inhibition (Cryptococcus neoformans)?
Its Inhibition is -7.8%.

Which results are given for `COc1cccc(Oc2nccn3c(=O)n(CC(=O)Nc4ccc(OC)c(OC)c4)nc23)c1`?
Inhibition (Klebsiella pneumoniae): 7.97%; Inhibition (Candida albicans): 1.42%; Inhibition (Cryptococcus neoformans): -6.14%

`C=Cc1ccc(CN(c2ccc3c(c2)OCO3)S(=O)(=O)c2ccc3nncn3c2)cc1` was tested. Which Inhibition (Klebsiella pneumoniae) did it give?
The Inhibition was 11.26%.

And the Inhibition (Candida albicans)?
Its Inhibition is 1.71%.

And the Inhibition (Cryptococcus neoformans)?
The Inhibition was -6.68%.

Which Inhibition (Klebsiella pneumoniae) does the source give for `COc1cccc(Cn2nc3c(=O)n(-c4cccc(Cl)c4C)ccn3c2=O)c1` here?
Its Inhibition is -11.12%.

What about the Inhibition (Candida albicans) of the same compound?
Its Inhibition is 6.64%.

And the Inhibition (Cryptococcus neoformans)?
Its Inhibition is -14.85%.

Which Inhibition (Klebsiella pneumoniae) does the source give for `CCOC(=O)c1ccc(NC(=O)CSc2nc3ccccc3n3c(C(C)C)nnc23)cc1` here?
Its Inhibition is 8.56%.

And the Inhibition (Candida albicans)?
The Inhibition was -0.16%.

And the Inhibition (Cryptococcus neoformans)?
The Inhibition was -11.29%.

Which Inhibition (Klebsiella pneumoniae) does the source give for `Cn1c(=O)c2sccc2n2c(=O)n(CCOc3ccccc3)nc12` here?
The Inhibition was 1.76%.

And the Inhibition (Candida albicans)?
Its Inhibition is -1.1%.

And the Inhibition (Cryptococcus neoformans)?
The Inhibition was -29.95%.

Which Inhibition (Klebsiella pneumoniae) does the source give for `COc1ccc(NC(=O)Cn2nc3c4cc(-c5ccc(C)c(C)c5)nn4ccn3c2=O)cc1Cl` here?
Its Inhibition is 8.4%.

And the Inhibition (Candida albicans)?
The Inhibition was 6.09%.

What about the Inhibition (Cryptococcus neoformans) of the same compound?
Its Inhibition is -7.3%.

How did the Inhibition (Klebsiella pneumoniae) turn out when `CSc1ccc(CNC(=O)Cn2nc3c(N4CCN(c5ccccc5)CC4)nccn3c2=O)cc1` was run?
Its Inhibition is 15.47%.

And the Inhibition (Candida albicans)?
The Inhibition was 1.95%.

What about the Inhibition (Cryptococcus neoformans) of the same compound?
Its Inhibition is -6.85%.

With `Cc1cc2nn(CC(=O)Nc3cc(F)ccc3F)c(=O)n2c(Nc2ccc(F)c(C)c2)n1` as the compound, how does the Inhibition (Klebsiella pneumoniae) read?
The Inhibition was 12.97%.

And the Inhibition (Candida albicans)?
The Inhibition was 1.83%.

What about the Inhibition (Cryptococcus neoformans) of the same compound?
Its Inhibition is -3.72%.

What does the source list for `Cc1ccc(NC(=O)Cn2nc3ccc(-c4ccc(C)c(C)c4)nn3c2=O)cc1`?
Inhibition (Klebsiella pneumoniae): 11.7%; Inhibition (Candida albicans): -0.59%; Inhibition (Cryptococcus neoformans): -13.68%

How did the Inhibition (Klebsiella pneumoniae) turn out when `O=S(=O)(Nc1ccc2c(c1)OCCO2)c1ccc2nncn2c1` was run?
Its Inhibition is 12.24%.

And the Inhibition (Candida albicans)?
Its Inhibition is 2.83%.

What about the Inhibition (Cryptococcus neoformans) of the same compound?
Its Inhibition is -7.84%.

Which results are given for `CCc1ccc(N(Cc2ccc(C)cc2)S(=O)(=O)c2cccn3c(CC)nnc23)cc1`?
Inhibition (Klebsiella pneumoniae): 2.26%; Inhibition (Candida albicans): 5.38%; Inhibition (Cryptococcus neoformans): -7.79%

`COC(=O)c1ccc(NC(=O)Cn2nc3ccc(S(=O)(=O)C4CCCCC4)nn3c2=O)cc1` was tested. Which Inhibition (Klebsiella pneumoniae) did it give?
The Inhibition was 9.79%.

And the Inhibition (Candida albicans)?
The Inhibition was 17.49%.

What about the Inhibition (Cryptococcus neoformans) of the same compound?
Its Inhibition is -8.73%.

How did the Inhibition (Klebsiella pneumoniae) turn out when `Cc1ccc(-n2ccn3c(SC(C)C(=O)Nc4ccc5c(c4)OCCO5)nnc3c2=O)cc1C` (centres undefined) was run?
The Inhibition was 15.49%.

And the Inhibition (Candida albicans)?
The Inhibition was 0.29%.

And the Inhibition (Cryptococcus neoformans)?
The Inhibition was -6.97%.

`O=C(Cn1nc2c(Sc3cccc(F)c3)nccn2c1=O)Nc1cccc(Br)c1` was tested. Which Inhibition (Klebsiella pneumoniae) did it give?
Its Inhibition is 7.1%.

And the Inhibition (Candida albicans)?
Its Inhibition is -0.26%.

And the Inhibition (Cryptococcus neoformans)?
Its Inhibition is -2.48%.

With `Cc1c(Cl)cccc1-n1ccn2c(=O)n(Cc3c(F)cccc3Cl)nc2c1=O` as the compound, how does the Inhibition (Klebsiella pneumoniae) read?
Its Inhibition is 1.26%.

What about the Inhibition (Candida albicans) of the same compound?
The Inhibition was 11.96%.

What about the Inhibition (Cryptococcus neoformans) of the same compound?
The Inhibition was -12.75%.
